These results are taken from PubChem BioAssay (Tox21).

Unmarked numbers belong to inactive results. Results filed as inconclusive are left out. Active and inactive are the calls of the source. Unless noted, calls come from the whole dose curve; as a rule, active = well fitted curve in the direction sought with a large enough effect in the repeat runs; inconclusive = weak or mixed curves; inactive = no such curve, though single readings can be large; an effect the other way counts as inactive or inconclusive.

The target in assay [1] is Progesterone receptor (Homo sapiens) (UniProt P06401). Briefly: qHTS assay to identify small molecule antagonists of the progesterone receptor (PR) signaling pathway (AID 1346795; active = well fitted inhibition curve with a large enough effect in the signal ratio in the repeat runs, not every such curve was filed as active; the % refers to the signal ratio; note: potency is the fitted concentration of half-maximal effect). Put shortly:
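Inhibition of R5020-induced (1 nM final) beta-lactamase reporter signal in PR-UAS-bla HEK293T cells was scored by FRET fluorescence after overnight (16 hr) compound treatment.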
(In qHTS, concentration-response curves come from the screen itself.)

A short description of assay [2]: qHTS assay to identify small molecule antagonists of the progesterone receptor (PR) signaling pathway - cell viability counter screen (AID 1346798). Note: series mostly up to about 92 µM; nearly all actives have a fitted effect of over 50% in size. Put shortly: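 ATP content as viability readout: CellTiter-Glo luminescence, 30 min room temperature, in PR-UAS-bla HEK293T cells after 16 hr compound/R5020 treatment at 37C and 5% CO2.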
Assay [3] can be described thus: qHTS assay to identify small molecule agonists of the progesterone receptor (PR) signaling pathway - cell viability counter screen (AID 1346799; calls by dose curve; note: nearly all actives have a fitted effect of over 45% in size; note: potency is the fitted concentration of half-maximal effect). Put shortly:
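Cytotoxicity in PR-bla HEK293T cells: 16 h compound, 37C; CellTiter-Glo added post-FRET read; luminescence after 30 min RT.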

The nature of assay [4]: qHTS assay to identify small molecule antagonists of the TGF-beta/Smad signaling pathway - cell viability counter screen (AID 1346824). Note: nearly all actives have a fitted effect of over 50% in size. Put shortly: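 SBE-bla HEK 293T cells, incubated overnight, then compound plus 0.25 ng/mL TGF-beta1 (stock added) for 5 hr at 37 C. Viability was read in the same wells by CellTiter-Glo luminescence after 30 min at room temperature.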
A short description of assay [5]: qHTS assay to identify small molecule agonists of the TGF-beta/Smad signaling pathway - cell viability counter screen (AID 1346829). Note: top concentration of the series differs between compounds; nearly all actives have a fitted effect of over 45% in size. Put shortly:
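HEK 293T SBE-bla line, 5 hr compound exposure at 37 C, multiplexed CellTiter-Glo viability read by luminescence.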

Assay [6] is described as follows: qHTS assay to identify small molecule agonists of the TGF-beta/Smad signaling pathway (AID 1346859; active = well fitted activation curve with a large enough effect in the signal ratio in the repeat runs, not every such curve was filed as active; the % refers to the signal ratio; note: series mostly up to about 77 µM). Put shortly:
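Stable Smad binding element-beta-lactamase HEK 293T cells; 5 hr compound exposure at 37 C under 5% CO2; 2 hr room-temperature substrate step; fluorescence excited at 405 nm, collected at 460 nm and 530 nm.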

For assay [7], the target named is Thyrotropin-releasing hormone receptor (Homo sapiens) (UniProt P34981). Nature of the assay: qHTS assay to identify small molecule antagonists of the thyrotropin-releasing hormone receptor (TRHR) signaling pathway (AID 1346877; active = well fitted inhibition curve with a large enough effect in the repeat runs, not every such curve was filed as active; note: series mostly up to about 51 µM). Put shortly: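 Screening used HEK293 cells engineered with TRHR, with a brief 5 min room-temperature compound exposure preceding addition of TRH to 1 nM. The read-out was kinetic calcium-dye fluorescence, concentration-response from 15 doses in triplicate.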
Chain of Thyrotropin-releasing hormone receptor (Homo sapiens) (P34981 whole entry, looked up): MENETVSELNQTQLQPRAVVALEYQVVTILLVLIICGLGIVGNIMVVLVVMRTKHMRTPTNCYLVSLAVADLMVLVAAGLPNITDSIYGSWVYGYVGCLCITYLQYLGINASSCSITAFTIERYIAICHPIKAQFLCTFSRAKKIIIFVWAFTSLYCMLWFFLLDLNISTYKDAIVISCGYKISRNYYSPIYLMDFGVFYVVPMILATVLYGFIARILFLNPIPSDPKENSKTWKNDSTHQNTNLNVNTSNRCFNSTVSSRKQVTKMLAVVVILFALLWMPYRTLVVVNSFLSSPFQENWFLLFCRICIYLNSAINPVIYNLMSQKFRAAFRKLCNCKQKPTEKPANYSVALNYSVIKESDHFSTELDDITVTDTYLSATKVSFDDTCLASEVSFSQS

Assay [8] shares this target. Nature of the assay: qHTS assay to identify small molecule agonists of the thyrotropin-releasing hormone receptor (TRHR) signaling pathway (AID 1346891; calls by dose curve;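 note: HEK293 cells expressing TRHR with calcium dye readout; series mostly up to about 58 µM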). Put shortly:
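In 1536-format, 1500 TRHR-Hek293 cells per well grew 18 h, took up calcium dye for 2 h at 37 °C, received compound, and were read kinetically; 15-point titrations, triplicates.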

A short description of assay [9]: Human pregnane X receptor (PXR) small molecule agonists, qHTS cell viability counter screen (AID 1346977). Note: nearly all actives have a fitted effect of over 50% in size. Note: potency is the fitted concentration of half-maximal effect. Put shortly:
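Readout is CellTiter-Fluor fluorescence from PXR-Luc HepG2 cells. Plated cells rested 5hr, then were treated with compounds for 24hr at 37C and 5% CO2, with reagent present during the last hour.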

The nature of assay [10]: Caspase-3/7 induction in HepG2 cells by small molecules, qHTS assay (AID 1346978). Note: nearly all actives have a fitted effect of over 15% in size. Put shortly: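 Wild-type HepG2 cells, 2,000/well, settled 5 hr at 37 C and 5% CO2, then compound-treated for 17 hr; caspase-3/7 activity read by luminescent Caspase-Glo 3/7 after 30 min at room temperature.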

Chain of Progesterone receptor (Homo sapiens) (P06401 whole entry, looked up): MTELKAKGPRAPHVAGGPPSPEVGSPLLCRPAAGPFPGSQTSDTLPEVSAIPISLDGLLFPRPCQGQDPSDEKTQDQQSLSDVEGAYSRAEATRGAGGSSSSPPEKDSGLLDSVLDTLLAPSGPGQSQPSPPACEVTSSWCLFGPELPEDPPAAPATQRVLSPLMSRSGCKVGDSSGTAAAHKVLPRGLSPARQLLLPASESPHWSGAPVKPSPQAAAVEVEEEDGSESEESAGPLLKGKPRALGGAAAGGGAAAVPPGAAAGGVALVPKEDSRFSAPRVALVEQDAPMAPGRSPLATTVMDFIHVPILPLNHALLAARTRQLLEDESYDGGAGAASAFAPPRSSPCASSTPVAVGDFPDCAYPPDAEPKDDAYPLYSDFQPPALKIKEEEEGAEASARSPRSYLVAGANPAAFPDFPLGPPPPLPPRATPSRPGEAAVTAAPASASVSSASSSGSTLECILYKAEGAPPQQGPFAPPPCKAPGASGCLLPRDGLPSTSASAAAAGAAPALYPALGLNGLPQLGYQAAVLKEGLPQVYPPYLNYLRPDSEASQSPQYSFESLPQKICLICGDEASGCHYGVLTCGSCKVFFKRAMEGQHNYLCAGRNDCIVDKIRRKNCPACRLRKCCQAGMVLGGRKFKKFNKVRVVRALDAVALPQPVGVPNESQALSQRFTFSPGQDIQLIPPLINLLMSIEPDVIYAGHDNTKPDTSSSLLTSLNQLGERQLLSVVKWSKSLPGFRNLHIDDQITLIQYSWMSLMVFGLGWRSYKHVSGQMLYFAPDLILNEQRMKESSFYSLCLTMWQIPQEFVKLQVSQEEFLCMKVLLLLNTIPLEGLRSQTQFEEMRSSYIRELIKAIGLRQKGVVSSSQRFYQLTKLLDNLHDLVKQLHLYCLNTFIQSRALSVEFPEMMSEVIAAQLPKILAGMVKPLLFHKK

In the case of `NC(=O)c1ccccc1N`, the Potency result in assay [1], in assay [2], in assay [3], in [4], in [5] and in assay [6] was “inactive” in each case. Further, the Potency result in [7], in assay [8], in [9] and in [10] was “inactive” each time.
For `C=CC(=O)OCCC#N`, the Potency result in [1], in [2], in assay [3], in [4], in [5] and in [6] was “inactive” in each case. The Potency result in assay [7], in assay [8], in assay [9] and in [10] was “inactive” in each case.
`CC(=O)O[C@@H]1C[C@@H]2CC[C@@]1(C)C2(C)C`: the Potency entry in assay [1], in [2], in assay [3], in [4], in [5] and in assay [6] was “inactive” in each case. The Potency result in [7], in [8], in assay [9] and in assay [10] was “inactive” throughout.
Consider `CCC1CCCCC1`, for which the Potency result in assay [1], in assay [2], in assay [3], in [4], in assay [5] and in assay [6] was “inactive” throughout. Moreover, the Potency entry in [7], in [8], in assay [9] and in [10] was “inactive” each time.
Take `CN1CN(C)CN(C)C1`: the Potency entry in assay [1], in assay [2], in assay [3], in [4], in assay [5] and in assay [6] was “inactive” each time. In addition, the Potency entry in assay [7], in assay [8], in assay [9] and in assay [10] was “inactive” each time.
As for `O=c1cccc[nH]1`, the Potency result in assay [1], in [2], in assay [3], in assay [4], in assay [5] and in assay [6] was “inactive” throughout. In addition, the Potency entry in [7], in [8], in assay [9] and in [10] was “inactive” each time.
For the compound `CCc1cccc(CC)c1NC(=O)C(=O)O`, the Potency result in assay [1], in assay [2], in assay [3], in assay [4], in [5] and in assay [6] was “inactive” in each case. Moreover, the Potency entry in assay [7], in assay [8], in [9] and in assay [10] was “inactive” each time.
Take `O=C(O)CCCCCCC(=O)O`: the Potency result in assay [1], in [2], in assay [3], in assay [4], in assay [5] and in assay [6] was “inactive” in each case. Moreover, the Potency entry in assay [7], in assay [8], in assay [9] and in [10] was “inactive” in each case.
Regarding `CCCCCCCC/C=C/CCCOC(C)=O`, the Potency entry in assay [1], in assay [2], in [3], in assay [4], in assay [5] and in [6] was “inactive” each time. Further, the Potency entry in assay [7], in assay [8], in assay [9] and in assay [10] was “inactive” in each case.
As to `NC(=O)C(=O)N/N=C/c1ccc([N+](=O)[O-])o1`, the Potency result in assay [1], in assay [2], in assay [3], in assay [4], in assay [5] and in assay [6] was “inactive” throughout. The Potency entry in [7], in assay [8], in assay [9] and in [10] was “inactive” each time.
On to `CCCC(CC)CCCCCCCN` (centres undefined), for which the Potency result in [1], in assay [2], in assay [4], in [5], in assay [6] and in [7] was “inactive” each time. The Potency result in [8], in assay [9] and in [10] was “inactive” throughout. Besides, the Potency in [3] was 28 µM (active).
In the case of `Cn1cccc1`, the Potency entry in [1], in [2], in [3], in assay [4], in [5] and in [6] was “inactive” in each case. Further, the Potency entry in assay [7], in assay [8], in assay [9] and in [10] was “inactive” throughout.
With `CC(=O)OC1CCCCC1`, the Potency entry in assay [1], in assay [2], in [3], in assay [4], in [5] and in assay [6] was “inactive” in each case. For the same compound, the Potency result in assay [7], in assay [8], in [9] and in assay [10] was “inactive” each time.
Turning to `C=C(C)CCCC`, the Potency entry in assay [1], in assay [2], in assay [3], in assay [4], in assay [5] and in [6] was “inactive” throughout. Also, the Potency entry in [7], in assay [8], in assay [9] and in [10] was “inactive” throughout.
Regarding `CO[Si](CCC1CCC2OC2C1)(OC)OC` (centres undefined), the Potency result in assay [1], in assay [2], in [3], in [4], in assay [5] and in assay [6] was “inactive” each time. Moreover, the Potency entry in assay [7], in [8], in [9] and in assay [10] was “inactive” in each case.
For `CCOC(=O)COc1ccc(C)cc1`, the Potency result in assay [1], in [2], in [3], in [4], in assay [5] and in assay [6] was “inactive” in each case. Moreover, the Potency result in [7], in [8], in assay [9] and in [10] was “inactive” throughout.
Turning to `Cc1nc(Nc2ncc(C(=O)Nc3c(C)cccc3Cl)s2)cc(N2CCN(CCO)CC2)n1`, the Potency in assay [1] was 13.3 µM (active); in assay [9] it was 9.44 µM (active). In addition, the Potency entry in assay [2], in assay [3], in [4], in assay [5], in assay [6] and in assay [7] was “inactive” throughout. The Potency result in [8] was “inactive”.
For `CCOCOCC`, the Potency result in assay [1], in assay [2], in assay [3], in [4], in assay [5] and in assay [6] was “inactive” throughout. Also, the Potency result in assay [7], in [8], in [9] and in assay [10] was “inactive” in each case.
In the case of `O=C(O)CC(=O)O`, the Potency result in assay [1], in assay [2], in assay [3], in assay [4], in [5] and in assay [6] was “inactive” throughout. The Potency result in assay [7], in assay [8], in assay [9] and in assay [10] was “inactive” in each case.
`CCc1cccc(C)c1`: the Potency entry in assay [1], in [2], in assay [3], in assay [4], in assay [5] and in [6] was “inactive” in each case. The Potency result in assay [7], in assay [8], in assay [9] and in [10] was “inactive” in each case.
For `COC(=O)CC#N`, the Potency result in assay [1], in assay [2], in [3], in [4], in [5] and in assay [6] was “inactive” throughout. Besides, the Potency entry in assay [7], in assay [8], in [9] and in [10] was “inactive” in each case.
In the case of `CCCCCCS`, the Potency result in assay [1], in assay [2], in [3], in assay [4], in [5] and in assay [6] was “inactive” in each case. For the same compound, the Potency entry in assay [7], in [8], in assay [9] and in assay [10] was “inactive” throughout.
In the case of `CC[N+](CC)(CC)Cc1ccccc1`, the Potency result in assay [1], in [2], in [3], in [4], in assay [5] and in assay [6] was “inactive” throughout. Besides, the Potency entry in assay [7], in assay [8], in assay [9] and in assay [10] was “inactive” throughout.
For `CC(=O)c1ccccc1N`, the Potency entry in [1], in [2], in assay [3], in [4], in [5] and in assay [6] was “inactive” in each case. Moreover, the Potency entry in assay [7], in assay [8], in assay [9] and in assay [10] was “inactive” each time.
